In PubChem BioAssay (NCATS):
Inconclusive results are not listed. The source made the active and inactive calls. The call rests on the fitted dose curve; in most records, active means well fitted curve in the direction sought with a large enough effect; inconclusive means small, poorly fitted or top-dose-only effect, or another doubt; inactive means no such curve, though single readings can be large; an effect the other way counts as inactive or inconclusive.

Columns and labels:
[1] = molecular target: Rap guanine nucleotide exchange factor 3 (Homo sapiens) (UniProt O95398); test: Confirmatory qHTS for agonist of cAMP-regulated guanine nucleotide exchange factor 3 (EPAC1) (AID 1645881);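 further: EPAC1 catalysed release of BODIPY-GDP from Rap1B seen as fluorescence loss; 100% = effect of cAMP agonist control; nearly all actives have a fitted effect of over 75% in size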
Chain of Rap guanine nucleotide exchange factor 3 (Homo sapiens) (O95398 whole entry, looked up): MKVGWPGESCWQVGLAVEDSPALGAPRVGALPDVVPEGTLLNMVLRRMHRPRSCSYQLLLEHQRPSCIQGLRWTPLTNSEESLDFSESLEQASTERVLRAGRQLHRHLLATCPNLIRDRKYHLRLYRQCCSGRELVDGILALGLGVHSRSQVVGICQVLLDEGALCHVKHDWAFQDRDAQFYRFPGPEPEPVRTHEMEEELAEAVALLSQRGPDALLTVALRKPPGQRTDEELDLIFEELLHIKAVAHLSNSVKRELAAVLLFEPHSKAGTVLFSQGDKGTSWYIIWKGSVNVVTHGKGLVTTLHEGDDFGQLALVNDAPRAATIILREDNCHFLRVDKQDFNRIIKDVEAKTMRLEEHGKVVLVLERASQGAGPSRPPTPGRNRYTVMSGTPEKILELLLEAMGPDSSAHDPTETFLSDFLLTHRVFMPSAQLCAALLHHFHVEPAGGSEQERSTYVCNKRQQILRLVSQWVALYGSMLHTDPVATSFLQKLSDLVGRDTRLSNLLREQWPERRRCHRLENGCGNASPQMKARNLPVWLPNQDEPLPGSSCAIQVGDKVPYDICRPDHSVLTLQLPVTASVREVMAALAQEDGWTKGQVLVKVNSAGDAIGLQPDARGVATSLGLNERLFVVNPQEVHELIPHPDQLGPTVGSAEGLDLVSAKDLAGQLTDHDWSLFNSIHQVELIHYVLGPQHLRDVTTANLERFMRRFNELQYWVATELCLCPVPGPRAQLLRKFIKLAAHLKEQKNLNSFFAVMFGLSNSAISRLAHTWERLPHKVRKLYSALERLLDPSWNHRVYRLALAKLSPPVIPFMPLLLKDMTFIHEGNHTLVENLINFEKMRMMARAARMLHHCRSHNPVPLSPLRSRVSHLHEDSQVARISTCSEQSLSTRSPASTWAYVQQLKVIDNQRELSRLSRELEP

[2] = molecular target: Rap guanine nucleotide exchange factor 4 (Homo sapiens) (UniProt Q8WZA2); test: Confirmatory qHTS for agonist of cAMP-regulated guanine nucleotide exchange factor 4 (EPAC2) (AID 1645884);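 further: nucleotide exchange releases bodipy-GDP from Rap1 and this lowers its fluorescence; on the % scale 0 is the no-effect control and ±100 the full control effect; nearly all actives have a fitted effect of over 65% in size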
Chain of Rap guanine nucleotide exchange factor 4 (Homo sapiens) (Q8WZA2 whole entry, looked up): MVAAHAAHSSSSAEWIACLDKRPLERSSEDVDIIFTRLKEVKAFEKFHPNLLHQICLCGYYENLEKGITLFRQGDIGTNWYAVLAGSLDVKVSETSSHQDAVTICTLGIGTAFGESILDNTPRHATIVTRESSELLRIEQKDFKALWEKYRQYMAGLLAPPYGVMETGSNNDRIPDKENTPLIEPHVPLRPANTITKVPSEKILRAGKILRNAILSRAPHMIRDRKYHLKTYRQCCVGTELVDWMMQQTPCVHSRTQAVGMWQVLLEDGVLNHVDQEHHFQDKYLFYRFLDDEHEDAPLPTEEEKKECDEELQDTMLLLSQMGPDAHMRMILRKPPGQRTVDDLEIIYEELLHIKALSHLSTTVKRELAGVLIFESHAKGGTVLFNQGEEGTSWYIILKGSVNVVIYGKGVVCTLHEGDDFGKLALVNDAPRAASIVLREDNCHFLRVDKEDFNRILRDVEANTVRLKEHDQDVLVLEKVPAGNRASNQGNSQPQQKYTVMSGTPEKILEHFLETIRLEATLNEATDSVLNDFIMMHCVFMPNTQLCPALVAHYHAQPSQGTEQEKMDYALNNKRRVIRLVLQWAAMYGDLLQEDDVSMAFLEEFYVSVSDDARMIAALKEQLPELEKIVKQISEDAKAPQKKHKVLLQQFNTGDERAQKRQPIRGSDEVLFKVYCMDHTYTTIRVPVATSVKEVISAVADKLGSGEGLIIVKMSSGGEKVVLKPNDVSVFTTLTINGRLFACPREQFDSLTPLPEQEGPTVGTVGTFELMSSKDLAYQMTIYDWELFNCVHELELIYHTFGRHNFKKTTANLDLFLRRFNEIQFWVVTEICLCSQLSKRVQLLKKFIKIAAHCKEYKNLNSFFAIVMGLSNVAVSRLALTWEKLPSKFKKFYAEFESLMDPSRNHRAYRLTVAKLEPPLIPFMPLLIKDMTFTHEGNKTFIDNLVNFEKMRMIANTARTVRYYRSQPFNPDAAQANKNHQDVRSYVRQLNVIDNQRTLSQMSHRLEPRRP

[3] = molecular target: Rap guanine nucleotide exchange factor 4 (Homo sapiens) (UniProt Q8WZA2); test: Confirmatory qHTS for antagonist of cAMP-regulated guanine nucleotide exchange factor 4 (EPAC2) (AID 1645885); further: nearly all actives have a fitted effect of over 25% in size; further: potency means the concentration at half of the fitted maximal effect
[4] = molecular target: Rap guanine nucleotide exchange factor 3 (Homo sapiens) (UniProt O95398); test: Counterscreen qHTS for agonist of cAMP-regulated guanine nucleotide exchange factor 3 (EPAC1) (AID 1645889); further: % of control where 0% means no effect; nearly all actives have a fitted effect of over 40% in size
In short: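 Rap1B-BODIPY-GDP 250 nM + GDP 50 uM; cpds 7-pt, final 9.74 nM–152 uM (activator mode) or from 7.32 nM upwards (inhibitor mode); RT; FI 480/540 nm at 5 and 30 min, then ± cAMP, reread.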

CNC(=O)c1ccc(Nc2nnc(-c3ccc(O)cc3)c3ccccc23)cc1
inactive: Potency [1] | Potency [2] | Potency [3] | Potency [4]

OC(c1ccccc1)(c1nc(-c2cccc(C(F)(F)F)c2)cs1)C(F)(F)F (stereo not given)
inactive: Potency [1] | Potency [2] | Potency [3] | Potency [4]

Cc1ccc(NS(=O)(=O)c2cccc(C(=O)OCC(=O)NCc3ccco3)c2)cc1
inactive: Potency [1] | Potency [2] | Potency [3] | Potency [4]

CC1=CCC[C@@H]2[C@@](C)(CC/C(C)=C/C(=O)O)[C@H](C)CC[C@@]12C
inactive: Potency [1] | activation [2] 7.29% [at 17.1 µM, percent relative to cAMP agonist control] | Potency [3] | activation [4] 10.7% [at 30.8 µM]

CCC(NC(=O)c1ccccc1NC(=O)c1ccco1)C(=O)NNC(=O)c1ccc(OC)cc1 (stereo not given)
inactive: Potency [1] | activation [2] 0.808% [at 17.1 µM, percent relative to cAMP agonist control] | Potency [3] | activation [4] 9.27% [at 30.8 µM]

CCCC[C@H]1COCCS(=O)(=O)N1Cc1ccc(Br)cc1
inactive: Potency [1] | Potency [2] | Potency [3] | Potency [4]

CCn1cc(CN2CCc3c([nH]c4ccccc34)C2c2cccc(OC)c2)c(C)n1 (stereo not given)
inactive: Potency [1] | activation [2] -1.07% [at 17.1 µM, percent relative to cAMP agonist control] | Potency [3] | activation [4] 8.44% [at 30.8 µM]

CCCc1[nH]c2ccc(C(=O)OC)cc2c1CCC
active: Potency [3] 19 µM
inactive: Potency [1] | Potency [2] | Potency [4]

CCc1nc2ccc(C(=O)Nc3ccc(NC(C)=O)cc3)cn2c1N(C)CCC(C)C
inactive: Potency [1] | Potency [2] | Potency [3] | Potency [4]

COc1ccc2[nH]cc(S(=O)(=O)c3ccc(C)cc3)c2c1
inactive: Potency [1] | Potency [2] | Potency [4]
active: Potency [3] 21.3 µM

CCCCC[C@H](C)N1C[C@@H](COCc2ccccc2)Oc2cc(N3CC[C@@H](O)C3)ccc2S1(=O)=O
inactive: Potency [1] | activation [2] 6.13% [at 17.1 µM, percent relative to cAMP agonist control] | Potency [3] | activation [4] 5.17% [at 30.8 µM]

O=C(O)CCCC(=O)N1CCN(c2nc(-c3ccccc3Cl)c3cc(Br)ccc3n2)CC1
active: Potency [3] 13.5 µM
inactive: Potency [1] | Potency [2] | Potency [4]

Cc1ccc(NS(=O)(=O)c2ccc(C(=O)N3CC(C)CC(C)C3)cc2)cc1 (stereo not given)
inactive: Potency [1] | Potency [2] | Potency [3] | Potency [4]

Cc1ccnc(NC(=O)C2CCN(S(=O)(=O)c3cccc(C(F)(F)F)c3)CC2)c1
inactive: Potency [1] | Potency [2] | Potency [3] | Potency [4]

C[C@H]1CN([C@@H](C)CO)S(=O)(=O)c2ccc(Br)cc2O[C@@H]1CN(C)Cc1ccccc1
active: Potency [3] 23.9 µM
inactive: Potency [1] | Potency [2] | Potency [4]

O=Nc1c(O)n(Cc2cccc(C(F)(F)F)c2)c2ccccc12
inactive: Potency [1] | Potency [2] | Potency [4]
active: Potency [3] 47.8 µM

O=C(Nc1ccc(Cl)cc1)Nc1ccccc1NS(=O)(=O)c1cccs1
inactive: Potency [1] | activation [2] 7.96% [at 17.1 µM, percent relative to cAMP agonist control] | Potency [3] | activation [4] 27.1% [at 30.8 µM]

CCCC(=O)NC(c1ccc(C)cc1)c1ccc2cccnc2c1O (stereo not given)
inactive: Potency [1] | activation [2] 0% [at 17.1 µM, percent relative to cAMP agonist control] | Potency [3] | activation [4] 7.43% [at 30.8 µM]

O=C(O)c1cccc(Nc2ccc([N+](=O)[O-])c3nonc23)c1
inactive: Potency [1] | Potency [2] | Potency [3] | Potency [4]

CC1Sc2ccc(C#N)cc2N(Cc2cccc(C(F)(F)F)c2)C1=O (stereo not given)
inactive: Potency [1] | Potency [2] | Potency [3] | Potency [4]

Cc1ccc(C)c(S(=O)(=O)N2CCN(C(=O)/C=C/c3ccco3)CC2)c1
inactive: Potency [1] | Potency [2] | Potency [3] | Potency [4]

Cc1cc(C2(c3ccc(O)c(C)c3)C(=O)N(C)c3ccc(Br)cc32)ccc1O
inactive: Potency [1] | activation [2] 5.15% [at 17.1 µM, percent relative to cAMP agonist control] | Potency [3] | activation [4] 17.4% [at 30.8 µM]

CC(C)(C)Cc1c(-c2ccco2)nc2ccc(Cl)cn12
inactive: Potency [1] | activation [2] 1.87% [at 17.1 µM, percent relative to cAMP agonist control] | Potency [3] | activation [4] 3.65% [at 30.8 µM]

Cn1cc(S(=O)(=O)Nc2cccc(F)c2)c(=O)n(C)c1=O
inactive: Potency [1] | activation [2] 0% [at 17.1 µM, percent relative to cAMP agonist control] | Potency [3] | activation [4] -7.11% [at 30.8 µM]

Cc1cc(-c2ccc(/C=N/n3cnnc3)o2)ccc1Cl
inactive: Potency [1] | Potency [2] | Potency [3] | Potency [4]
